# In ChEMBL document CHEMBL1157539, “Thousands of chemical starting points for antimalarial lead identification” (Nature, 2010):
# Test system: Plasmodium falciparum
# Assay: GSK_TCMDC: Inhibition of Plasmodium falciparum 3D7 in whole red blood cells, using parasite LDH activity as an index of growth. Test compounds present at 2uM
# Type: functional
row,SMILES,Inhibition
1,CC(O)C1CCCCN1C(=O)c1ccc(-c2ccc(-c3nc4cc(F)ccc4[nH]3)cc2)cc1 (centres undefined),100%
2,COC(=O)c1cccc(NC(=O)NC2CCN(c3ccnc(NCc4ccc(F)cc4)n3)CC2)c1,93%
3,COc1ccccc1C1CCN(C2CCC(NC(=O)/C=C/c3cccc(Cl)c3F)CC2)CC1 (centres undefined),96%
4,CN(CCN)Cc1ccc(-c2ccc(-c3nc4cc(C(F)(F)F)ccc4[nH]3)s2)cc1.O=C(O)C(F)(F)F,98%

# Test system: Plasmodium falciparum
# Assay: GSK_TCMDC: Inhibition of Plasmodium falciparum Dd2 in whole red blood cells, using parasite LDH activity as an index of growth. Test compounds present at 2uM
# Type: functional
row,SMILES,Inhibition
1,CCCOc1cc(OCCC)cc(-c2ccc(C(=O)Nc3ccc4ccc(C)nc4c3)c(=O)[nH]2)c1,76%
2,CCCN(CCC)CCCNc1ccc(C(=O)Nc2ccc(OCC)cc2)cc1[N+](=O)[O-],2%
3,CC(C)N1CCC(N(Cc2ccc(-c3ccc(C(F)(F)F)cc3)cc2)C(=O)Cn2c(SCc3cccc(F)c3F)nc(=O)c3ccccc32)CC1.O=C(O)C(O)C(O)C(=O)O,75%
4,CC(C)N1CCN(C(=O)c2ccc(CNCCCN3CCN(c4cccc(Cl)c4Cl)CC3)s2)CC1.Cl,44%
5,Cc1ccc(CN2CCCN(Cc3cccc(NC(=O)c4ccc(-c5ccccc5)cc4)c3)CC2)cc1C.O=C(O)C(F)(F)F,19%
6,CC(=O)c1ccccc1C(=O)N1CCOc2ccc(C(O)C(c3ccccc3)c3ccccc3)cc2C1 (centres undefined),98%
7,CC(=O)N(C)c1cccc(C(=O)Nc2ccc(-c3cccc(-c4nc5cccc(C)c5[nH]4)c3)cc2)c1,68%
8,O=C(/C=C/c1ccc(Cl)c(Cl)c1)N1CCC(CCN2CCC(c3c[nH]c4ccccc34)CC2)CC1,44%
9,CNCCNCc1ccc(-c2ccc(-c3nc4cccc(C)c4[nH]3)cc2)cc1.O=C(O)C(F)(F)F,79%
10,CC(=O)Nc1ccc(C(=O)N2CCN(c3ccnc4cc(Cl)ccc34)CC2)cc1.O=C(O)C(F)(F)F,43%
11,Nc1nccc2ccc(-c3ccnc(NCc4cccnc4)n3)cc12,95%
12,CN(c1ccc(NC(=O)Nc2cc(C(F)(F)F)ccc2F)cc1)c1ccnc(NCCN2CCCC2)n1.O=C(O)C(F)(F)F,1%
13,CC1=C(C(=O)OC(C)C)C(c2ccccc2Cl)C2=C(CC(c3ccccc3)CC2=O)N1 (centres undefined),84%
14,CNC(=O)NC1=NC(C)(C)N(OCc2ccc(Cl)c(Cl)c2)C(NC(=O)NC)=N1,0%
15,O=C(Nc1ccc(-c2ccccc2)cc1)Nc1cccc(Cn2cnc(N3CCCNCC3)cc2=O)c1.O=C(O)C(F)(F)F,13%
16,Cc1c(Cc2ccccc2Cl)cnc2nc(N)nc(N)c12.Cl,96%
17,COc1ccc(CC2(CO)CCN(Cc3ccc(O)c(Cl)c3)CC2)cc1,14%
18,O=C(O)C(F)(F)F.O=C1COC(c2ccccc2)(c2ccccc2)CN1CC1CCN(Cc2ccc(O)cc2Cl)C1 (centres undefined),81%
19,CCCC(=O)c1cnc2c(OCCCc3c[nH]cn3)cccc2c1Nc1c(C)cccc1C,14%
20,O=C(Nc1ccccc1Oc1ccccc1)NC1CCN(c2ccnc3cc(Cl)ccc23)C1.O=C(O)C(F)(F)F (centres undefined),74%

row,SMILES,Inhibition
1,Cc1ccc2[nH]c(-c3ccc(C=CC(=O)NC4CCN(Cc5ccccc5)CC4)cc3)nc2c1,92%
2,O=C(Nc1ccccc1)N(Cc1ccc(-c2cccc(CNC3CCCC3)c2)cc1)C1CCN(Cc2ccccc2)CC1.O=C(O)C(F)(F)F,67%
3,COC(=O)c1c(NC(=O)c2cccc(C(F)(F)F)c2)sc2c1CCN(Cc1ccccc1)C2.Cl,61%
4,O=C(O)C(F)(F)F.c1ccc2[nH]c(-c3ccc(-c4ccc(CNCCc5ccncc5)cc4)s3)nc2c1,98%
5,Oc1ccccc1CN1CCC2(CCCN(Cc3ccccc3F)C2)C1 (centres undefined),83%
6,COc1ccc(-c2ccc(NC(=O)c3ccc(C#N)cc3)cc2)cc1CN(C)CCO.O=C(O)C(F)(F)F,44%
7,Nc1nc(N)c2c(Oc3cccc4ccccc34)cccc2n1,10%
8,CN(C)c1ccc(NC2=NC(N)=NC(C)(C)N2)cc1,5%
9,Nc1ncc(-c2cn[nH]c2)cc1-c1nc2ccc(Cl)cc2[nH]1,100%
10,CN1CCCC(CN2CCN(Cc3cccc(-c4ccc(-c5nc6cc(F)ccc6[nH]5)cc4)c3)CC2)C1.O=C(O)C(F)(F)F (centres undefined),100%
11,CC(C)(C)c1ccc(NC(=O)c2ccc(CN3CCCN(Cc4cccc(C#N)c4)CC3)cc2)cc1.O=C(O)C(F)(F)F,12%
12,COc1ccc(-c2nc(NC(=O)CS(=O)(=O)c3ccccc3)sc2C)cc1,82%
13,CCCc1cc(N2CCC(N3CCCC3)CC2)nc(Nc2ccc(Cl)cc2)n1,9%
14,CC(C)(CNCc1ccc(Cl)c(Cl)c1)c1nc(-c2ccc(Cl)c(O)c2)c(-c2ccncc2)[nH]1.Cl,97%
15,COC(=O)c1cc2cccc(NC[C@@H](C)NC[C@H](O)c3cccc(Cl)c3)c2[nH]1,99%
16,COc1ccc(CCNC(=O)c2ccc(-n3cc(NC(=O)c4cccnc4)cn3)cc2)cc1OC,89%
17,CC(O)C1CCCCN1C(=O)c1ccc(-c2ccc(-c3nc4cc(F)ccc4[nH]3)cc2)cc1 (centres undefined),99%
18,COC(=O)c1cccc(NC(=O)NC2CCN(c3ccnc(NCc4ccc(F)cc4)n3)CC2)c1,39%
19,COc1ccccc1C1CCN(C2CCC(NC(=O)/C=C/c3cccc(Cl)c3F)CC2)CC1 (centres undefined),19%
20,CN(CCN)Cc1ccc(-c2ccc(-c3nc4cc(C(F)(F)F)ccc4[nH]3)s2)cc1.O=C(O)C(F)(F)F,98%
